The supplement of paper PMC8975748
Structures can show the parent of a compound that is named as a salt. ± gives the standard deviation of the averaged measurements.

Tests used:
[1] = test system: Saccharomyces cerevisiae BY4741 SeMeCo community; experiment: mean cell size (pixel area) (pixels); higher = larger cells; conditions: 10 µM; 24 h; SM minimal medium
Summary of the method: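 Mean cell pixel area per well was measured in a four-plasmid fluorescent community of Saccharomyces cerevisiae BY4741, where every plasmid complements one auxotrophy and carries a fluorescent marker. Cells from an overnight preculture at OD600 = 1.0 were diluted to OD600 = 0.3 and dispensed at 70 µl into 384-well plates acoustically predosed with drug to a final 10 µM in SM medium. Incubation lasted 24 h, followed by paraformaldehyde fixation, automated confocal imaging and analysis in Harmony. Reported figures are averaged over 3 replicates. Same SeMeCo high-content imaging drug screen: Selleck FDA-approved drugs at 10 µM, 24 h in SM medium, 384-well plates, 3 replicates.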

[2] = test system: Saccharomyces cerevisiae BY4741 SeMeCo community; experiment: z-score of prototroph abundance vs DMSO median; higher = larger share of this subpopulation than in DMSO controls; conditions: 10 µM; 24 h; SM minimal medium; subpopulation (auxotrophy): Prototroph
Summary of the method: (§1)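 Cells of a Saccharomyces cerevisiae BY4741 community, carrying four plasmids that each restored one auxotrophy and encoded a distinct fluorescent protein, were pre-grown overnight to OD600 1.0 and diluted to 0.3. A 70 µl volume was added to 384-well plates acoustically predosed with library drugs (10 µM final) and grown 24 h in minimal SM medium. After paraformaldehyde fixation, automated confocal microscopy was used, with single-auxotroph fluorescent strains for thresholds and autofluorescence correction. The abundance of each subpopulation was scored as a z-score against the vehicle-well median.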

[3] = test system: Saccharomyces cerevisiae BY4741 SeMeCo community; experiment: z-score of subpopulation abundance vs DMSO median, subpopulation auxotrophic for M; higher = larger share of this subpopulation than in DMSO controls; conditions: 10 µM; 24 h; SM minimal medium; subpopulation (auxotrophy): M
Summary of the method: as §1

[4] = test system: Saccharomyces cerevisiae BY4741 SeMeCo community; experiment: z-score of subpopulation abundance vs DMSO median, subpopulation auxotrophic for L; higher = larger share of this subpopulation than in DMSO controls; conditions: 10 µM; 24 h; SM minimal medium; subpopulation (auxotrophy): L
Summary of the method: as §1

[5] = test system: Saccharomyces cerevisiae BY4741 SeMeCo community; experiment: z-score of subpopulation abundance vs DMSO median, subpopulation auxotrophic for U; higher = larger share of this subpopulation than in DMSO controls; conditions: 10 µM; 24 h; SM minimal medium; subpopulation (auxotrophy): U
Summary of the method: as §1

[6] = test system: Saccharomyces cerevisiae BY4741 SeMeCo community; experiment: z-score of subpopulation abundance vs DMSO median, subpopulation auxotrophic for H; higher = larger share of this subpopulation than in DMSO controls; conditions: 10 µM; 24 h; SM minimal medium; subpopulation (auxotrophy): H
Summary of the method: as §1

[7] = test system: Saccharomyces cerevisiae BY4741 SeMeCo community; experiment: z-score of subpopulation abundance vs DMSO median, subpopulation auxotrophic for HM; higher = larger share of this subpopulation than in DMSO controls; conditions: 10 µM; 24 h; SM minimal medium; subpopulation (auxotrophy): HM
Summary of the method: as §1

[8] = test system: Saccharomyces cerevisiae BY4741 SeMeCo community; experiment: z-score of subpopulation abundance vs DMSO median, subpopulation auxotrophic for HL; higher = larger share of this subpopulation than in DMSO controls; conditions: 10 µM; 24 h; SM minimal medium; subpopulation (auxotrophy): HL
Summary of the method: as §1

[9] = test system: Saccharomyces cerevisiae BY4741 SeMeCo community; experiment: z-score of subpopulation abundance vs DMSO median, subpopulation auxotrophic for HLM; higher = larger share of this subpopulation than in DMSO controls; conditions: 10 µM; 24 h; SM minimal medium; subpopulation (auxotrophy): HLM
Summary of the method: as §1

[10] = test system: Saccharomyces cerevisiae BY4741 SeMeCo community; experiment: z-score of subpopulation abundance vs DMSO median, subpopulation auxotrophic for HUM; higher = larger share of this subpopulation than in DMSO controls; conditions: 10 µM; 24 h; SM minimal medium; subpopulation (auxotrophy): HUM
Summary of the method: as §1

[11] = test system: Saccharomyces cerevisiae BY4741 SeMeCo community; experiment: z-score of subpopulation abundance vs DMSO median, subpopulation auxotrophic for LUM; higher = larger share of this subpopulation than in DMSO controls; conditions: 10 µM; 24 h; SM minimal medium; subpopulation (auxotrophy): LUM
Summary of the method: as §1

[12] = test system: Saccharomyces cerevisiae BY4741 SeMeCo community; experiment: z-score of subpopulation abundance vs DMSO median, subpopulation auxotrophic for HLUM; higher = larger share of this subpopulation than in DMSO controls; conditions: 10 µM; 24 h; SM minimal medium; subpopulation (auxotrophy): HLUM
Summary of the method: as §1

[13] = test system: Saccharomyces cerevisiae BY4741 SeMeCo community; experiment: z-score of subpopulation abundance vs DMSO median, subpopulation auxotrophic for LM; higher = larger share of this subpopulation than in DMSO controls; conditions: 10 µM; 24 h; SM minimal medium; subpopulation (auxotrophy): LM
Summary of the method: as §1

[14] = test system: Saccharomyces cerevisiae BY4741 SeMeCo community; experiment: z-score of subpopulation abundance vs DMSO median, subpopulation auxotrophic for HU; higher = larger share of this subpopulation than in DMSO controls; conditions: 10 µM; 24 h; SM minimal medium; subpopulation (auxotrophy): HU
Summary of the method: as §1

[15] = test system: Saccharomyces cerevisiae BY4741 SeMeCo community; experiment: z-score of subpopulation abundance vs DMSO median, subpopulation auxotrophic for UM; higher = larger share of this subpopulation than in DMSO controls; conditions: 10 µM; 24 h; SM minimal medium; subpopulation (auxotrophy): UM
Summary of the method: as §1

[16] = test system: Saccharomyces cerevisiae BY4741 SeMeCo community; experiment: z-score of subpopulation abundance vs DMSO median, subpopulation auxotrophic for LU; higher = larger share of this subpopulation than in DMSO controls; conditions: 10 µM; 24 h; SM minimal medium; subpopulation (auxotrophy): LU
Summary of the method: as §1

| Compound | mean cell size [1] | z-score of prototroph abundance [2] | z-score of subpopulation abundance [3] | z-score of subpopulation abundance [4] | z-score of subpopulation abundance [5] | z-score of subpopulation abundance [6] | z-score of subpopulation abundance [7] | z-score of subpopulation abundance [8] | z-score of subpopulation abundance [9] | z-score of subpopulation abundance [10] | z-score of subpopulation abundance [11] | z-score of subpopulation abundance [12] | z-score of subpopulation abundance [13] | z-score of subpopulation abundance [14] | z-score of subpopulation abundance [15] | z-score of subpopulation abundance [16] |
| --- | --- | --- | --- | --- | --- | --- | --- | --- | --- | --- | --- | --- | --- | --- | --- | --- |
| Clc1ccc(COC(Cn2ccnc2)c2ccc(Cl)cc2Cl)c(Cl)c1 (stereo unspecified) [Miconazole Nitrate] | 12.3 ± 0.19 | -8.17 | -6.38 | -2.76 | 3.11 | 29.9 | 0.3 | 9.42 | 19.4 | 6.7 | 0.15 | 9.42 |  |  |  |  |
| COc1ccc(Cc2cnc(N)nc2N)cc1OC [Diaveridine] | 12.35 ± 0.055 |  | 0.6 | -0.53 | -0.37 | -0.11 | -0.29 | -0.33 |  | 0.18 | -0.41 | 0.06 | -0.01 | -0.25 | -0.39 |  |
| CO[C@H]1C[C@@H]2CC[C@@H](C)[C@@](O)(O2)C(=O)C(=O)N2CCCC[C@H]2C(=O)O[C@H]([C@H](C)C[C@@H]2CC[C@@H](O)[C@H](OC)C2)CC(=O)[C@H](C)/C=C(\C)[C@@H](O)[C@@H](OC)C(=O)[C@H](C)C[C@H](C)/C=C/C=C/C=C/1C [Rapamycin (Sirolimus)] |  | -18.4 | -2.04 |  | 3.85 | 14.3 | 21.4 | 13.8 | 16 | 33 |  | 20.9 | 5.67 | 29.9 |  | 3.56 |
| COc1nc2ccc(Br)cc2cc1[C@@H](c1ccccc1)[C@@](O)(CCN(C)C)c1cccc2ccccc12 [Bedaquiline fumarate] |  | -1.58 | -0.55 |  | 0.97 | 1.1 | 0.33 | 0.4 | -0.14 | 1.74 | 3.68 | 1.29 | 0.49 | 1.44 |  | 0.86 |
| CC(Cc1ccc(O)c(O)c1)C(C)Cc1ccc(O)c(O)c1 (stereo unspecified) [Nordihydroguaiaretic acid (NDGA)] | 12.5 ± 0.17 | 0.67 | -0.1 |  | -0.02 | -1.01 | -0.39 |  | -0.39 |  | 0.39 | -0.44 | 0.02 | -0.76 | -0.5 | -0.29 |
| Nc1nc2c(ncn2COC(CO)CO)c(=O)[nH]1 [Ganciclovir] |  | -0.25 | 0.43 | 0 | 0.17 | -0.43 | -0.15 | -0.27 |  | 0.33 | -0.04 | -0.89 | -0.15 | -0.11 | 0.96 | -0.06 |
| Cc1c(-c2ccccc2)oc2c(C(=O)OCCN3CCCCC3)cccc2c1=O [Flavoxate HCl] | 12 ± 0.18 | -0.85 | 0.25 | 0.83 |  |  |  | -0.37 | 0.18 | -0.16 | 1.06 |  | 0.22 | 0.05 | 0.71 |  |
| COC(=O)C1=C(C)NC(C)=C(C(=O)OC)C1c1ccccc1[N+](=O)[O-] [Nifedipine] | 12.5 ± 0.2 | -0.35 | 0.13 |  | 0.12 | 0.64 | -0.14 | -0.95 | 0.5 | -0.1 | 0.34 | 1.1 | 0.48 | -0.68 | 0.26 | 0.14 |
| C[N+]1(C)[C@@H]2C[C@@H](OC(=O)C(O)(c3cccs3)c3cccs3)C[C@H]1[C@@H]1O[C@@H]12 [Tiotropium Bromide hydrate] | 12.5 ± 0.25 | 0.56 | 0.04 | -0.76 | 0.36 | -0.8 | -0.06 | -0.52 |  | -0.43 |  | -0.81 | -0.42 | -0.66 | 0.07 | -0.81 |
| CO[C@@H]1[C@H](OC(=O)/C=C/C=C/C=C/C=C/C(=O)O)CC[C@]2(CO2)[C@H]1[C@@]1(C)O[C@@H]1CC=C(C)C [Fumagillin] | 12.24 ± 0.059 | -1.67 | -0.12 | 1.24 | 0.58 | 1.11 |  | 1.92 |  |  | 2.33 | 1.71 | 2.31 | 1.17 | 0.11 | 1.51 |
| Nc1ccc2cc3ccc(N)cc3nc2c1 [Proflavine] | 12.11 ± 0.034 | 6.61 | 2.16 | -7.48 | -7.03 | 4.14 | 2.14 | -3.92 | -2.42 |  | -4.39 | -1.99 | -5.35 | -6.17 | -7.18 |  |
| Cc1ccccc1OCC(O)CO (stereo unspecified) [Mephenesin] | 12.23 ± 0.086 |  | 0 | 0.09 | -0.22 |  | -0.48 | -0.53 |  | -0.77 | -0.39 |  | 0.02 | -0.86 | -0.82 | -0.42 |
| CCC(=O)Oc1ccc2c(c1)CCC1C2CCC2(C)C(OC(=O)CC)CCC12 (stereo not drawn) [Estradiol dipropionate(17-Beta-Estradiol-3,17-Dipropionate)] |  | 0.27 | 0.21 |  |  |  | -0.18 | -0.96 | -0.83 | -0.16 |  | -1.07 |  | 0.2 | 0.34 | -0.67 |
| CCCCNc1ccc(C(=O)OCCN(C)C)cc1 [Tetracaine HCl] | 12.52 ± 0.015 | -0.78 | 0.03 |  | 0.72 | -0.2 | 0.5 | 0 | 0.52 | 0.58 | 0 | 0.94 | 0.43 | 0.08 | 0.04 | 1.2 |
| C=C1CC[C@@H]2[C@](C)(CO)[C@H](O)CC[C@@]2(C)[C@H]1C/C=C1\C=COC1=O [Dehydroandrographolide] | 12.37 ± 0.086 |  |  |  |  |  |  |  |  |  |  |  |  |  |  |  |
| O=c1[nH]cnc2c1ncn2[C@H]1CC[C@@H](CO)O1 [Didanosine] | 12.4 ± 0.19 |  |  |  |  |  |  |  |  |  |  |  |  |  |  |  |
| CC(=O)N1CCN(c2ccc(OCC3COC(Cn4ccnc4)(c4ccc(Cl)cc4Cl)O3)cc2)CC1 (stereo unspecified) [Ketoconazole] |  | 0.99 |  |  |  | 0.08 | -1.06 | -0.6 | -0.67 | 0.03 | -0.27 | -0.62 | -0.27 | -0.29 |  | -0.4 |
| CN(C)c1ccc(O)c2c1C[C@H]1C[C@H]3[C@H](N(C)C)C(O)=C(C(N)=O)C(=O)[C@@]3(O)C(O)=C1C2=O [Minocycline HCl] | 12.2 ± 0.13 |  |  |  |  |  |  |  |  |  |  |  |  |  |  |  |
| CC[C@H]1OC(=O)C[C@@H](O)[C@H](C)[C@@H](O[C@@H]2O[C@H](C)[C@@H](O[C@H]3C[C@@](C)(O)[C@@H](O)[C@H](C)O3)[C@H](N(C)C)[C@H]2O)[C@@H](CC=O)C[C@@H](C)C(=O)/C=C/C(C)=C/[C@@H]1CO[C@@H]1O[C@H](C)[C@@H](O)[C@@H](OC)[C@H]1OC [Tylosin tartrate] | 12.45 ± 0.055 |  |  |  |  |  |  |  |  |  |  |  |  |  |  |  |
